Results reported in PubChem BioAssay AID1159580 (chemical genetic matrix, 2015).
Where “and” joins values, the source holds several entries; their conditions need not be identical. Identical values can stand only once. Among all 5,500 compounds or so, about 2,000 (36%) were called active. Roughly 18% stayed inconclusive and do not appear here. Rule as the data show it: active = normalized growth mostly below about 0.91 (no sharp cut-off); inconclusive = no clear call, values can overlap the other calls; inactive = mostly above about 0.92. The list shows a part of the results.

Assay: chemical genetic growth profiling, strain panel (AID 1159580);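 also: tested at 20 µM; growth read once vehicle control cultures reached saturation at 30 °C; 1 = growth at the plate median or of vehicle wells; lower values mean less growth of the strain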
Settings: S. cerevisiae deletion strains, growth OD

Measured: normalized growth

CCOC(=O)C1=C[C@]2(CC)CCCN3CCc4c(n1c1ccccc41)[C@@H]32
inactive: locus YAL021C, strain ccr4, stronger effect = lower value 1.03 | locus YAL026C, strain drs2, stronger effect = lower value 1.02 | locus YAL030W, strain snc1, stronger effect = lower value 1.03 | locus YBL061C, strain skt5, stronger effect = lower value 1.02 | locus YBR009C, strain hhf1, stronger effect = lower value 1.02 | locus YBR021W, strain FUR4, stronger effect = lower value 1.02 | locus YBR023C, strain chs3, stronger effect = lower value 1.03 | locus YBR171W, strain sec66, stronger effect = lower value 1.02 | locus YBR229C, strain ROT2, stronger effect = lower value 0.957 | locus YBR231C, strain swc5, stronger effect = lower value 1.02 | locus YBR279W, strain paf1, stronger effect = lower value 1.01 | locus YCL011C, strain gbp2, stronger effect = lower value 1.03 | locus YCL016C, strain dcc1, stronger effect = lower value 1.02 | locus YCL029C, strain bik1, stronger effect = lower value 0.974 | locus YCL061C, strain MRC1, stronger effect = lower value 1.02 | locus YCL069W, strain vba3, stronger effect = lower value 1.02 | locus YCR088W, strain abp1, stronger effect = lower value 1.02 | locus YDL005C, strain med2, stronger effect = lower value 1.02 | locus YDL035C, strain GPR1, stronger effect = lower value 0.977 | locus YDL040C, strain nat1, stronger effect = lower value 1.03 | locus YDL074C, strain BRE1, stronger effect = lower value 0.928 | locus YDL101C, strain DUN1, stronger effect = lower value 0.957 | locus YDL134C, strain PPH21, stronger effect = lower value 0.998 | locus YDL185W, strain tfp1, stronger effect = lower value 0.985 | locus YDL192W, strain arf1, stronger effect = lower value 0.975 | locus YDR001C, strain nth1, stronger effect = lower value 1.03 | locus YDR069C, strain doa4, stronger effect = lower value 1.05 | locus YDR101C, strain arx1, stronger effect = lower value 0.969 | locus YDR137W, strain rgp1, stronger effect = lower value 0.967 | locus YDR150W, strain NUM1, stronger effect = lower value 0.984 | locus YDR159W, strain sac3, stronger effect = lower value 1.02 | locus YDR162C, strain NBP2, stronger effect = lower value 0.937 | locus YDR195W, strain ref2 1.07 | locus YDR297W, strain sur2, stronger effect = lower value 1.02 | locus YDR318W, strain mcm21, stronger effect = lower value 0.969 | locus YDR334W, strain swr1, stronger effect = lower value 1.03 | locus YDR335W, strain msn5, stronger effect = lower value 1.01 | locus YDR388W, stronger effect = lower value 0.97 | locus YDR392W, strain spt3, stronger effect = lower value 0.979 | locus YDR502C, strain sam2, stronger effect = lower value 0.947 | locus YEL003W, strain gim4, stronger effect = lower value 1.02 | locus YEL037C, strain rad23, stronger effect = lower value 1.01 | locus YEL061C, strain CIN8 (second series), stronger effect = lower value 1.04 | locus YEL061C, strain CIN8, stronger effect = lower value 0.979 | locus YER015W, strain faa2, stronger effect = lower value 1.03 | locus YER016W, strain bim1, stronger effect = lower value 1.01 | locus YER110C, stronger effect = lower value 0.975 | locus YER111C, strain swi4, stronger effect = lower value 1.02 | locus YER155C, strain BEM2 (second series), stronger effect = lower value 0.992 | locus YER155C, strain BEM2, stronger effect = lower value 1.01 | locus YER167W, strain BCK2, stronger effect = lower value 1 | locus YFR010W, strain ubp6, stronger effect = lower value 1.03 | locus YGL078C, strain dbp3, stronger effect = lower value 0.979 | locus YGL086W, strain mad1, stronger effect = lower value 0.948 | locus YGL167C, strain pmr1, stronger effect = lower value 1.01 | locus YGL173C, strain kem1, stronger effect = lower value 1.04 | locus YGL227W, strain vid30, stronger effect = lower value 1.03 | locus YGL240W, strain doc1, stronger effect = lower value 1.03 | locus YGL248W, strain PDE1, stronger effect = lower value 0.954 | locus YGL253W, strain hxk2, stronger effect = lower value 1.03 | locus YGR135W, strain pre9, stronger effect = lower value 1 | locus YGR252W, strain gcn5, stronger effect = lower value 1.03 | locus YHR013C, strain ard1, stronger effect = lower value 1.01 | locus YHR027C, strain rpn1, stronger effect = lower value 1.03 | locus YHR030C, strain SLT2, stronger effect = lower value 0.994 and 1.01 | locus YHR079C, strain IRE1 (second series), stronger effect = lower value 0.985 | locus YHR079C, strain IRE1, stronger effect = lower value 1.03 | locus YHR094C, strain hxt1, stronger effect = lower value 0.977 | locus YHR129C, strain ARP1, stronger effect = lower value 0.987 | locus YHR142W, strain chs7, stronger effect = lower value 1.01 | locus YHR200W, strain rpn10, stronger effect = lower value 0.979 | locus YIL066C, strain RNR3, stronger effect = lower value 0.946 | locus YIL073C, strain SPO22, stronger effect = lower value 1.02 | locus YIL125W, strain kgd1, stronger effect = lower value 0.985 | locus YIR030C, strain dcg1, stronger effect = lower value 0.981 | locus YJL092W, strain hpr5, stronger effect = lower value 1.02 | locus YJL095W, strain BCK1 (second series), stronger effect = lower value 1.01 | locus YJL095W, strain BCK1, stronger effect = lower value 0.867 and 1.02 | locus YJL115W, strain asf1, stronger effect = lower value 1.05 | locus YJL129C, strain trk1, stronger effect = lower value 1.01 | locus YJL134W, strain LCB3, stronger effect = lower value 0.991 | locus YJL154C, strain vps35, stronger effect = lower value 1.01 | locus YJL164C, strain tpk1, stronger effect = lower value 1.01 | locus YJL166W, strain qcr8, stronger effect = lower value 1.02 | locus YJL168C, strain set2, stronger effect = lower value 0.979 | locus YJL187C, strain SWE1 (second series), stronger effect = lower value 0.927 | locus YJR043C, strain POL32, stronger effect = lower value 0.941 | locus YJR066W, strain TOR1, stronger effect = lower value 0.967
